Assay [1] is described as follows: qHTS assay for small molecules that induce genotoxicity in human embryonic kidney cells expressing luciferase-tagged ATAD5 (AID 651632). Note: nearly all actives have a fitted effect of over 15% in size. Note: potency is the fitted concentration of half-maximal effect. The method in brief: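 Cells were seeded at 2,000 per well, dosed with compound, and incubated 16 hr at 37C in 5% CO2. Luciferase activity was then quantified after a 30 min room-temperature incubation with Amplite.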
(In general: qHTS replaces the single test concentration by a dilution series.)

Assay [2] in a line: qHTS assay for small molecules that induce genotoxicity in human embryonic kidney cells expressing luciferase-tagged ATAD5 - cell viability (AID 651634; calls by dose curve; note: nearly all actives have a fitted effect of over 25% in size). The essentials:
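Cells (HEK293T, luciferase-tagged ATAD5) are seeded at 2,000 per well, dosed with compound or DMSO vehicle, and incubated 15.5 hr at 37C and 5% CO2. CellTiter-Fluor is added for 30 min before fluorescence is measured.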

Assay [3] can be described thus: qHTS assay for small molecule disruptors of the mitochondrial membrane potential - cell viability (AID 720634; calls by dose curve;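 note: human HepG2 liver cancer cells; series mostly up to about 83 µM; nearly all actives have a fitted effect of over 20% in size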). The method in brief:
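Cytotoxicity was measured by ATP quantitation in HepG2 wells that had first been treated with compound for 1 hr and stained with m-MPI dye; CellTiter-Glo incubation was 30 min at room temperature.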

Assay [4] is described as follows: qHTS assay to test for compound auto fluorescence at 590 nm (red) in HepG2 cells (AID 720674). The method in brief:
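Red autofluorescence (Ex/Em 540/590 nm, Rose Bengal sodium equivalents) was measured in HepG2 cells, 2,000 per well in MEM plus 10% FBS, plated overnight at 37 C. Readings were taken 1 hr after adding 23 nL compound or DMSO, at 37 C and 5% CO2.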

The nature of assay [5]: qHTS assay to test for compound auto fluorescence at 460 nm (blue) in HEK293 cells (AID 720678). The essentials: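 Blue-channel (Ex/Em 405/460 nm) intensity measured in HEK293 cultures after overnight compound exposure at 37C; signal expressed relative to triamterene. Cells plated 2,000 per well in 10% dialyzed FBS medium and allowed 4-5 hr to attach.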
The nature of assay [6]: qHTS assay to test for compound auto fluorescence at 535 nm (green) in HEK293 cells (AID 720680).
Assay [7] in a line: qHTS assay to test for compound auto fluorescence at 460 nm (blue) in HEK293 cell free culture (AID 720681). The method in brief:
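Blue fluorescence (Ex 405/Em 460 nm, triamterene-equivalent) was read immediately after pin transfer of compound or DMSO into medium (DMEM, 10% FBS) without cells.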

The nature of assay [8]: qHTS assay to test for compound auto fluorescence at 535 nm (green) in HEK293 cell free culture (AID 720682). The method in brief:
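Measurement is a direct plate read of green fluorescence (485 nm in, 535 nm out) after compound addition to serum-supplemented DMEM lacking cells, with fluorescein used to express intensities.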

The nature of assay [9]: qHTS assay to test for compound auto fluorescence at 590 nm (red) in HEK293 cell free culture (AID 720683). The method in brief:
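Red-channel autofluorescence of compounds in culture medium (DMEM, 10% FBS), no cells, measured at 540/590 nm. Rose Bengal sodium is the reference fluorophore for equivalence.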

Assay [10] can be described thus: qHTS assay to test for compound auto fluorescence at 590 nm (red) in HepG2 cell free culture (AID 720684). The method in brief: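 Cell-free; medium MEM + 10% FBS; compound or DMSO added by pintool; read Ex 540/Em 590 nm; Rose Bengal sodium as red reference fluorophore.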
The nature of assay [11]: qHTS assay to test for compound auto fluorescence at 460 nm (blue) in HepG2 cell free culture (AID 720685). The essentials:
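Cell-free plates of MEM plus 10% FBS received 23 nL compound or DMSO vehicle; blue-channel (405/460 nm) intensity scored against triamterene as reference fluorophore.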

Assay [12] is described as follows: qHTS assay to test for compound auto fluorescence at 460 nm (blue) in HepG2 cells (AID 720687). The essentials: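 Blue-channel autofluorescence (Ex/Em 405/460 nm, triamterene-equivalent) was measured after 1 hr compound exposure at 37 C, 5% CO2. Cells were HepG2, plated overnight at 37 C in MEM plus 10% FBS.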
Assay [13] in a line: qHTS assay to identify small molecule antagonists of the glucocorticoid receptor (GR) signaling pathway - cell viability counter screen (AID 720693). Note: nearly all actives have a fitted effect of over 55% in size.
The nature of assay [14]: qHTS assay to identify small molecule antagonists of the thyroid receptor (TR) signaling pathway - cell viability counter screen (AID 743064). Note: nearly all actives have a fitted effect of over 50% in size. Note: potency is the fitted concentration of half-maximal effect. The method in brief: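 Compounds were tested on GH3.TRE-Luc cells in the presence of T3 at 1 nM final. Following 23.5 h at 37 °C, cell viability was quantified by CellTiter-Fluor.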
A further assay has as its target Aromatase (Homo sapiens) (UniProt P11511). Put plainly: qHTS assay to identify aromatase inhibitors (AID 743083). Note: series mostly up to about 70 µM; nearly all actives have a fitted effect of over 55% in size.
Assay [15] is described as follows: qHTS assay to identify aromatase inhibitors - cell viability counter screen (AID 743084).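 Note: cells stimulated with testosterone during compound exposure; nearly all actives have a fitted effect of over 55% in size.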
Assay [16] addresses Aryl hydrocarbon receptor (Homo sapiens) (UniProt P35869). Put plainly: qHTS assay to identify small molecule that activate the aryl hydrocarbon receptor (AhR) signaling pathway (AID 743085). Note: nearly all actives have a fitted effect of over 15% in size. Note: potency is the fitted concentration of half-maximal effect. The essentials: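 24 h compound exposure, 37C, HepG2-derived HG2L7.5c1 cells with DRE-responsive luciferase. Readouts: fluorescence viability, then luminescence at room temperature after 30 min.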

Assay [17] concerns the target Acetylcholinesterase (Homo sapiens) (UniProt P22303). Put plainly: Acetylcholinesterase (AChE) small molecule antagonists: colormetric cell-based qHTS assay (AID 1347395; calls by dose curve; note: nearly all actives have a fitted effect of over 30% in size; note: potency is the fitted concentration of half-maximal effect). The essentials: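 In this cell-based qHTS, attached SH-SY5Y cells were treated with test chemicals for 30 min, after which acetylthiocholine hydrolysis was followed by DTNB colour development over 90 min at 37 C.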

For assay [18] the target is unchanged. Put plainly: Acetylcholinesterase (AChE) small molecule antagonists: enzyme-based qHTS assay (AID 1347397; calls by dose curve; note: nearly all actives have a fitted effect of over 55% in size). Conditions: Potency: AChE enzyme activity inhibition; outcome: AChE enzyme activity inhibition. The method in brief:
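Colorimetric DTNB readout of acetylthiocholine hydrolysis, 10 min at room temperature, after 30 min room-temperature exposure of 50 mU/mL recombinant human enzyme to compound; DMSO vehicle control.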

Assay [19] shares this target. Description: Acetylcholinesterase (AChE) small molecule antagonists: fluorescence cell-based qHTS assay (AID 1347398; calls by dose curve; note: nearly all actives have a fitted effect of over 50% in size). The following applies: Potency: AChE activity; outcome: AChE activity. The method in brief:
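Cellular AChE activity read as thiocholine from acetylthiocholine hydrolysis, detected by Thiolite Green fluorescence at 490/520 nm after 40 min at room temperature. Compounds were pre-incubated 30 min at 37 C on adherent SH-SY5Y cells.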

A number with no mark means an inactive call. Records with an inconclusive call do not appear. Calls of active or inactive are those of the source. Unless noted, calls come from the whole dose curve; as a rule, active = well fitted curve in the direction sought with a large enough effect in the repeat runs; inconclusive = weak or mixed curves; inactive = no such curve, though single readings can be large; an effect the other way counts as inactive or inconclusive.

Sequence of Aryl hydrocarbon receptor (Homo sapiens) (P35869 whole entry, looked up): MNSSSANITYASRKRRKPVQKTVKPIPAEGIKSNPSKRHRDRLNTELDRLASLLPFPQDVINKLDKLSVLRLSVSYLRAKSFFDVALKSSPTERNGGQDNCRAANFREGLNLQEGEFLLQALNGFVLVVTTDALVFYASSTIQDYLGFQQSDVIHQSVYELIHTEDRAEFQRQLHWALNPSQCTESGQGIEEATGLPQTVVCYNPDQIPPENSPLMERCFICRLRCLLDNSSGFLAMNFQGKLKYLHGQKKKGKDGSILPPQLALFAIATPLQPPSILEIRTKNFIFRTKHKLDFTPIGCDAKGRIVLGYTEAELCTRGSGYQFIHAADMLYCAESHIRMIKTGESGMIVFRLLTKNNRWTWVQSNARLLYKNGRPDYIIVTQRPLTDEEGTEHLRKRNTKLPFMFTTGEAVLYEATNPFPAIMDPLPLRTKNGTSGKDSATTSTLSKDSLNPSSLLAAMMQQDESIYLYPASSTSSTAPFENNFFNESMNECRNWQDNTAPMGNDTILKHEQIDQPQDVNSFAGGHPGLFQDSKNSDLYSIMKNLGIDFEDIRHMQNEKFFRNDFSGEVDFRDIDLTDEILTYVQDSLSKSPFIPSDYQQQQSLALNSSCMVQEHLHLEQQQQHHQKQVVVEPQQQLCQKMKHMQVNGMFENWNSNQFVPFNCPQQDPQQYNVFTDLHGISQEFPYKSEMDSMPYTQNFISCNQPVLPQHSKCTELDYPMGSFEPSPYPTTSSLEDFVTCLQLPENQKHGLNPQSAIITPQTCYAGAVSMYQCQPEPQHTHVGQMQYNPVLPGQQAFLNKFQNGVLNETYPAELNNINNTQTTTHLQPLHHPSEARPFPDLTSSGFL
Sequence of Aromatase (Homo sapiens) (P11511 whole entry, looked up): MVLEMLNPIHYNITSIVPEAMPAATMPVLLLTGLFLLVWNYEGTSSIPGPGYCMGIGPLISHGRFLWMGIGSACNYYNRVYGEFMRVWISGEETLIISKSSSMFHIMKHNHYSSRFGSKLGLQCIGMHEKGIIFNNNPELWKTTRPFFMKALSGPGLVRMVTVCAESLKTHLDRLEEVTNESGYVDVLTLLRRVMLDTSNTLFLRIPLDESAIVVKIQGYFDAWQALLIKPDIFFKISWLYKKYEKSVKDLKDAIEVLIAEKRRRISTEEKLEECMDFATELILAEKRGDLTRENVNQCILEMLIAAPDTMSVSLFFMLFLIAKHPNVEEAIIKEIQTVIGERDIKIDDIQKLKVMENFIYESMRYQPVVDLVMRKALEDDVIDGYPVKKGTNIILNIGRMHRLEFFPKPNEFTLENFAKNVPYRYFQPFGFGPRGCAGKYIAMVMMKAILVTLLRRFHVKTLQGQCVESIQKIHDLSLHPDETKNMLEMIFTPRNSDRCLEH
Sequence of Acetylcholinesterase (Homo sapiens) (P22303 whole entry, looked up): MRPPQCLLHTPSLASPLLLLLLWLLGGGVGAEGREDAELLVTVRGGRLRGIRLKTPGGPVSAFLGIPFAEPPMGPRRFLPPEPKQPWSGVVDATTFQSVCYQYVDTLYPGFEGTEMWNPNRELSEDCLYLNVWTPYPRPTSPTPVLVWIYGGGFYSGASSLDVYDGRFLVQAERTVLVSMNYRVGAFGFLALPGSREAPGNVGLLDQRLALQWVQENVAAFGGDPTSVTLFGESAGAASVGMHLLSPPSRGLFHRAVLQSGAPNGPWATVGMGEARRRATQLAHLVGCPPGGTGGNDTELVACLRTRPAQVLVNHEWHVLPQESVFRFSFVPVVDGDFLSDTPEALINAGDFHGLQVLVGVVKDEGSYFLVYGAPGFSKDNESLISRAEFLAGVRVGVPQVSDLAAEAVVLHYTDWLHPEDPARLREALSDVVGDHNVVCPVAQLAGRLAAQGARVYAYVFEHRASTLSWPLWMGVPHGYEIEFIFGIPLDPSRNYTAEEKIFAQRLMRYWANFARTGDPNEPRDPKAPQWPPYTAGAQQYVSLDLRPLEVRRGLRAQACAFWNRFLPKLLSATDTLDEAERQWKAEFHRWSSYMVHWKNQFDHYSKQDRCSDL

As to `O=C(O)CCCO`, the Potency result in assay [1], in assay [2], in [3], in [5], in assay [6] and in assay [7] was “inactive” throughout. The Potency entry (in assay [8]; in assay [11]; in [12]; in assay [13]; in assay [14]; in the assay with Aromatase (Homo sapiens)) was “inactive” each time. For the same compound, the Potency entry in assay [15] and in [16] was “inactive” in each case. Moreover, the compound was called inactive in assay [4], in assay [9] and in [10].

`CN[C@@]1(c2ccccc2Cl)CCCCC1=O`: the Potency result in [1], in [2], in assay [3], in assay [5], in [6] and in assay [7] was “inactive” each time. For the same compound, the Potency result (in [8]; in assay [11]; in assay [12]; in [13]; in assay [14]; with Aromatase (Homo sapiens)) was “inactive” each time. The Potency entry in assay [15] and in assay [16] was “inactive” in each case. Also, the outcome in assay [4], in assay [9] and in [10] was inactive.

For `C[C@]12CC[C@@H]3c4ccc(OC(=O)N(CCCl)CCCl)cc4CC[C@H]3[C@@H]1CC[C@@H]2OP(=O)(O)O`, the Potency result in [1], in assay [2], in assay [3], in assay [5], in assay [6] and in [7] was “inactive” throughout. Moreover, the Potency result (in [8]; in assay [11]; in [12]; in assay [13]; with Aromatase (Homo sapiens); in assay [15]) was “inactive” throughout. For the same compound, the Potency result in assay [16] was “inactive”. The outcome in assay [4], in [9] and in assay [10] was inactive.

Turning to `CN1C(=O)CC(=O)N(c2ccccc2)c2cc(Cl)ccc21`, the Potency result in [1], in [2], in assay [3], in assay [5], in assay [6] and in [7] was “inactive” throughout. Further, the Potency entry (in assay [8]; in assay [11]; in [12]; in assay [13]; in assay [14]; with Aromatase (Homo sapiens)) was “inactive” throughout. In addition, the Potency result in [15] and in assay [16] was “inactive” throughout. Besides, the compound was classed as inactive in assay [4] and in assay [9].

As to `Clc1cc(Cl)c(Cl)cc1Cl`, the Potency result (with Aromatase (Homo sapiens); in assay [16]; in [17]; in assay [18]; in [19]) was “inactive” each time.

With `Cc1c(N)cccc1N`, the Potency entry (in the assay with Aromatase (Homo sapiens); in assay [17]; in [18]; in [19]) was “inactive” each time. Moreover, in [16], the Potency is 27.9 µM (active).

On to `COc1ccc(OC)c(C[C@H](C)N)c1`, for which the Potency result in assay [1], in [2], in assay [3], in [5], in assay [6] and in assay [7] was “inactive” in each case. Also, the Potency result (in assay [8]; in [11]; in [13]; in assay [14]; with Aromatase (Homo sapiens); in assay [15]) was “inactive” each time. Moreover, in assay [16], the Potency entry is “inactive”. Also, the compound was classed as inactive in assay [4], in assay [9] and in assay [10].

For the compound `C[N+](C)(C)CCCCCCCCCC[N+](C)(C)C`, the Potency result (in the assay with Aromatase (Homo sapiens); in assay [16]) was “inactive” in each case. In assay [17], the Potency is 15.5 µM (active).

For the compound `Cc1nnc2n1-c1sc(Br)cc1C(c1ccccc1Cl)=NC2`, the Potency in assay [1] is 23.7 µM (active); in assay [14] it was 21.1 µM (active). Besides, the Potency entry in [2], in assay [3], in assay [5], in assay [6], in assay [7] and in [8] was “inactive” throughout. The Potency result (in assay [11]; in [12]; in assay [13]; in the assay with Aromatase (Homo sapiens); in [15]; in [16]) was “inactive” in each case. Also, the compound was classed as inactive in [4], in assay [9] and in [10].

The values above are taken from PubChem BioAssay (Tox21).
